A short description of assay [1]: qHTS assay to identify small molecule antagonists of the estrogen receptor alpha (ER-alpha) signaling pathway using the BG1 cell line in the presence of 0.1 nM 17-beta-estradiol - cell viability counter screen (AID 1259241). Further: nearly all actives have a fitted effect of over 40% in size. The method in brief:
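VM7Luc4E2 cells (endogenous full-length ER-alpha, 4xERE-luciferase), cultured 5 days in charcoal-stripped serum, exposed to compounds with 0.1 nM 17beta-estradiol (final) for 22 hr at 37C. Viability read in same wells as live-cell protease fluorescence after 30 min.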
On the technique in general: In qHTS, concentration-response curves come from the screen itself.

Assay [2] in a line: qHTS assay to identify small molecule antagonists of the androgen receptor (AR) signaling pathway using the MDA cell line in the presence of 0.5 nM R1881 - cell viability counter screen (AID 1259242). Further: nearly all actives have a fitted effect of over 45% in size. The method in brief: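 Live-cell protease activity was measured by CellTiter-Fluor fluorescence after 30 min. Before that, MDA-kb2 MMTV-luciferase cells had 16 hr at 37C without CO2, exposed to test compounds and 0.5 nM R1881 final.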

For assay [3], the target named is Androgen receptor (Homo sapiens) (UniProt P10275). Description: qHTS assay to identify small molecule antagonists of the androgen receptor (AR) signaling pathway using the MDA cell line in the presence of 0.5 nM R1881 (AID 1259243). Further: nearly all actives have a fitted effect of over 50% in size. In outline:
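Luminescent reporter readout (ONE-Glo, 30 min, room temperature) after 16 hr co-treatment of MDA-kb2 cells with test compounds and 0.5 nM R1881 final, at 37C without CO2. The MMTV-driven luciferase responds to both AR and GR.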

The nature of assay [4]: qHTS assay to identify small molecule phospholipidosis (PLD) inducers (AID 1259344; active means well fitted curve in the direction sought with a large enough effect; an effect the other way counts as inactive or inconclusive). In outline: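 Accumulated phospholipid, stained red by LipidTOX during 24 h compound treatment of HepG2 cells at 37 C, is quantified from images as pit number and intensity, normalised per cell using Hoechst-stained nuclei.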
Assay [5] can be described thus: qHTS assay to identify small molecule HDAC inhibitors (AID 1259364). Further: top concentration of the series differs between compounds; nearly all actives have a fitted effect of over 45% in size. The method in brief: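 Luminescence read after 30 min room-temperature HDAC-Glo incubation measures cellular class I/II HDAC activity. Compounds were applied for 2 hr at 37 C to HCT-116 wild-type cells seeded the day before.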
A short description of assay [6]: qHTS assay to identify small molecule HDAC inhibitors - cell viability counter screen (AID 1259365). Further: series mostly up to about 92 µM; nearly all actives have a fitted effect of over 50% in size. In outline:
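Wild-type HCT-116 cells, 1,500/well, cultured overnight, then compound-treated 2 h at 37 C. Viability measured as ATP luminescence with CellTiter-Glo after 30 min at room temperature.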

Assay [7] can be described thus: qHTS assay to identify small molecule agonists of the sonic hedgehog signaling (Shh) pathway - cell viability counter screen (AID 1259366). Further: nearly all actives have a fitted effect of over 50% in size. The method in brief: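 NIH/3T3-derived Gli1-Luc reporter cells, 2,000 per well, received compound after 4 h and were treated about 23 h at 37C. Viability measured in the same wells by CellTiter-Fluor fluorescence after 1 h.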

Assay [8] can be described thus: qHTS assay to identify small molecule antagonists of the sonic hedgehog signaling (Shh) pathway - cell viability counter screen (AID 1259367). Further: nearly all actives have a fitted effect of over 55% in size. The method in brief:
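CellTiter-Fluor signal in conditioned medium-stimulated 3T3 Gli1-Luc cells, 23 hr compound exposure, 37C.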

Assay [9] is described as follows: qHTS assay to identify small molecule agonists of the sonic hedgehog signaling (Shh) pathway (AID 1259368; calls by dose curve;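 further: NIH/3T3-derived 3T3Gli1-Luc cells carrying a stable Gli1-driven firefly luciferase reporter; series mostly up to about 92 µM; nearly all actives have a fitted effect of over 15% in size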). In outline:
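Luminescence was read after 30 min at room temperature with luciferase reagent. Before that, 3T3Gli1-Luc cells (NIH/3T3 clone, stable Gli1-Luc reporter; 2,000/well) were exposed to compounds for 24 hr at 37C, 5% CO2, compounds being added 4 hr post-plating.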

A short description of assay [10]: qHTS assay to identify small molecule antagonists of the sonic hedgehog signaling (Shh) pathway (AID 1259369; calls by dose curve; further: nearly all actives have a fitted effect of over 45% in size; further: potency means the concentration at half of the fitted maximal effect). The method in brief:
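Antagonist mode: compound added to 3T3 Gli1-Luc cells followed by conditioned-medium stimulation, 24 h at 37 C, 5% CO2. Inhibition taken as loss of Gli1-driven luciferase luminescence.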

The target of assay [11] is Estrogen receptor beta (Homo sapiens) (UniProt Q92731). The experiment in a line: qHTS assay to identify small molecule antagonists of the estrogen receptor beta (ER-beta) signaling pathway (AID 1259378; active means well fitted inhibition curve with a large enough effect in the signal ratio in the repeat runs, not every such curve was filed as active; the % refers to the signal ratio). The method in brief: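 Antagonist mode: compounds added to beta-lactamase reporter HEK293T ER-beta-UAS cells stimulated with E2 (1nM final), 16 hr at 37C. LiveBLAzer B/G FRET substrate, 2 hours room temperature, fluorescence read-out.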
Chain of Estrogen receptor beta (Homo sapiens) (Q92731 whole entry, looked up): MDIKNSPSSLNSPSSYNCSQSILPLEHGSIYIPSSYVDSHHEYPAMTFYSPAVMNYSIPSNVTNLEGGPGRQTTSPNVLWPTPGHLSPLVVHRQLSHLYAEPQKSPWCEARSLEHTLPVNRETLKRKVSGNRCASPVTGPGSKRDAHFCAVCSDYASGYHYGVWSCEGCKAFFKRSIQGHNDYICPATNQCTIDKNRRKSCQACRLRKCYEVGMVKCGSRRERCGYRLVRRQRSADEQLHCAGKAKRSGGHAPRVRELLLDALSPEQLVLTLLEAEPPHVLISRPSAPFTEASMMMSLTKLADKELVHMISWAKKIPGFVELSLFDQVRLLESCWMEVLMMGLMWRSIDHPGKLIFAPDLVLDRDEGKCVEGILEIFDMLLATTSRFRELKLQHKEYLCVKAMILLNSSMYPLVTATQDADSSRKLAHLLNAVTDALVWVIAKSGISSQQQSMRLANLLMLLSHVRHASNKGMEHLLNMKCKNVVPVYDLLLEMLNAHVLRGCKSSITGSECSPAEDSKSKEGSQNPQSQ

The nature of assay [12]: qHTS assay to identify small molecule agonists of the androgen receptor (AR) signaling pathway in the presence of an antagonist - cell viability counter screen (AID 1259379).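 Further: MDA-kb2 human breast cancer cells carrying an MMTV luciferase reporter; series mostly up to about 92 µM; nearly all actives have a fitted effect of over 25% in size.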 The method in brief:
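Cytotoxicity counter-screen run in the same wells as the nilutamide-challenged (3.0 µM final) AR agonist assay in MDA-kb2 cells. Compounds tested at 15 concentrations for 16 h, 37 °C without CO2; CellTiter-Fluor fluorescence read.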

Assay [13] in a line: qHTS assay to identify small molecule agonists of the estrogen receptor beta (ER-beta) signaling pathway - cell viability counter screen (AID 1259380). Further: nearly all actives have a fitted effect of over 30% in size. The method in brief:
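Cell viability counter screen: CellTiter-Glo luminescence (30 min, room temperature) measured in the same wells as the beta-lactamase readout, after 16 hr compound exposure at 37C of ER-beta-bla HEK293T cells in 2% charcoal-stripped FBS medium.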

The target of assay [14] is Androgen receptor (Homo sapiens) (UniProt P10275). Description: qHTS assay to identify small molecule agonists of the androgen receptor (AR) signaling pathway in the presence of an antagonist (AID 1259381; calls by dose curve; further: nearly all actives have a fitted effect of over 15% in size). The method in brief:
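Agonist-mode confirmation run against 3.0 uM final nilutamide: compounds titrated at 15 concentrations onto MDA-kb2 MMTV-luciferase reporter cells. Luminescence measured with ONE-Glo following 16 hr incubation, 37C, 0% CO2.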

Assay [15] can be described thus: qHTS assay to identify small molecule antagonists of the estrogen receptor beta (ER-beta) signaling pathway - cell viability counter screen (AID 1259382).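 Further: HEK293T cells carrying ER-beta-UAS-bla reporter stimulated with estradiol; series mostly up to about 92 µM; nearly all actives have a fitted effect of over 55% in size.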 In outline: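 Cytotoxicity was measured in the same wells by CellTiter-Glo luminescence after 30 min at room temperature. Cells were ER-beta-bla HEK293T in charcoal-stripped serum, given compound together with 1 nM E2 and incubated 16 h at 37C.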

A short description of assay [16]: qHTS assay to identify small molecule agonists or antagonists of the thyroid stimulating hormone receptor (TSHR) signaling pathway - wild type cell line counter screen (AID 1259384; calls by dose curve). In outline:
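Counter screen in untransfected Hek293: compounds (15-point titration, triplicate) plus phosphodiesterase inhibitor Ro20-1724 added after 18 h plating; 30 min RT. Intracellular cAMP via competitive d2/cryptate immunoassay, 1 h incubation.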

The target of assay [17] is Thyrotropin receptor (Homo sapiens) (UniProt P16473). The experiment in a line: qHTS assay to identify small molecule antagonists of the thyroid stimulating hormone receptor (TSHR) signaling pathway (AID 1259385; calls by dose curve; further: nearly all actives have a fitted effect of over 20% in size). The method in brief:
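Antagonist mode: compound-treated TSHR-expressing HEK293 cells were stimulated with 1.5 ng/mL TSH (final) in presence of Ro20-1724 for 30 min at RT. HTRF cAMP detection after 1 h; each compound tested at 15 concentrations, triplicate.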

Assay [18] concerns the target Estrogen receptor (Homo sapiens) (UniProt P03372). Description: qHTS assay to identify small molecule antagonists of the estrogen receptor alpha (ER-alpha) signaling pathway using the BG1 cell line in the presence of 0.1 nM 17-beta-estradiol (AID 1259244). Further: nearly all actives have a fitted effect of over 50% in size. In outline:
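Luciferase luminescence (ONE-Glo, 30 min at room temperature) was read after 22 hr at 37C exposure to compounds plus 17beta-estradiol at 0.1 nM final. Cells were VM7Luc4E2 with endogenous ER-alpha and an ERE-driven luciferase, pre-cultured 5 days in hormone-depleted medium.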

Assay [19] has the same target. Description: qHTS assay to identify small molecule agonists of the estrogen receptor alpha (ER-alpha) signaling pathway in the presence of an antagonist (AID 1259383; calls by dose curve; further: top concentration of the series differs between compounds; nearly all actives have a fitted effect of over 15% in size). In outline:
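Agonist-mode confirmation run in the presence of 10.0nM (final) ICI-182,780 antagonist. The reporter was ERE-driven luciferase in VM7Luc4E2 cells, grown in charcoal-stripped serum. Cells were exposed to 15-concentration compound series for 22hr, then ONE-Glo luminescence was read.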

Assay [20] concerns the target Estrogen receptor beta (Homo sapiens) (UniProt Q92731). Description: qHTS assay to identify small molecule agonists of the estrogen receptor beta (ER-beta) signaling pathway (AID 1259377; active means well fitted activation curve with a large enough effect in the signal ratio in the repeat runs, not every such curve was filed as active; the % refers to the signal ratio). The method in brief: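 ER-beta-UAS-bla HEK293T cells in medium with 2% charcoal-stripped FBS were exposed to compounds for 16 h at 37C. Beta-lactamase reporter activity was read as fluorescence after 2 h with LiveBLAzer B/G FRET substrate at room temperature.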

Inconclusive results are not listed. Activity calls are given as the source filed them. Unless noted, the call rests on the fitted dose curve; in most records, active means well fitted curve in the direction sought with a large enough effect in the repeat runs; inconclusive means weak or mixed curves; inactive means no such curve, though single readings can be large; an effect the other way counts as inactive or inconclusive.

Chain of Estrogen receptor (Homo sapiens) (P03372 whole entry, looked up): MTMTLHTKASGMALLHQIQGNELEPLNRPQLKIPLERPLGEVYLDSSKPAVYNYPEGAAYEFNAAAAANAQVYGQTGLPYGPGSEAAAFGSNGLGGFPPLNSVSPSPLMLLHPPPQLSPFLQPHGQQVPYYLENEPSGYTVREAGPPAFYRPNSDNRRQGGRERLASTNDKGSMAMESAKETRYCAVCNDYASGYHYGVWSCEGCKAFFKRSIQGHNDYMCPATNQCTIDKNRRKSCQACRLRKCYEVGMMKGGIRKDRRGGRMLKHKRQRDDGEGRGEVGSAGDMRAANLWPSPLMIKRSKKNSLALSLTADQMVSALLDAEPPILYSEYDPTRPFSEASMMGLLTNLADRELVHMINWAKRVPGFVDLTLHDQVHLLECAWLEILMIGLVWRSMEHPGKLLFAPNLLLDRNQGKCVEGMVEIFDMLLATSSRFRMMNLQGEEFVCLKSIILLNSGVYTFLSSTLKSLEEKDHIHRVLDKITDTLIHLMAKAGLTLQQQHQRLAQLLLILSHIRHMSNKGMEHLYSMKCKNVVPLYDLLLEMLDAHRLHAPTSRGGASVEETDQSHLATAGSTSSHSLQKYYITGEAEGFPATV
Chain of Androgen receptor (Homo sapiens) (P10275 whole entry, looked up): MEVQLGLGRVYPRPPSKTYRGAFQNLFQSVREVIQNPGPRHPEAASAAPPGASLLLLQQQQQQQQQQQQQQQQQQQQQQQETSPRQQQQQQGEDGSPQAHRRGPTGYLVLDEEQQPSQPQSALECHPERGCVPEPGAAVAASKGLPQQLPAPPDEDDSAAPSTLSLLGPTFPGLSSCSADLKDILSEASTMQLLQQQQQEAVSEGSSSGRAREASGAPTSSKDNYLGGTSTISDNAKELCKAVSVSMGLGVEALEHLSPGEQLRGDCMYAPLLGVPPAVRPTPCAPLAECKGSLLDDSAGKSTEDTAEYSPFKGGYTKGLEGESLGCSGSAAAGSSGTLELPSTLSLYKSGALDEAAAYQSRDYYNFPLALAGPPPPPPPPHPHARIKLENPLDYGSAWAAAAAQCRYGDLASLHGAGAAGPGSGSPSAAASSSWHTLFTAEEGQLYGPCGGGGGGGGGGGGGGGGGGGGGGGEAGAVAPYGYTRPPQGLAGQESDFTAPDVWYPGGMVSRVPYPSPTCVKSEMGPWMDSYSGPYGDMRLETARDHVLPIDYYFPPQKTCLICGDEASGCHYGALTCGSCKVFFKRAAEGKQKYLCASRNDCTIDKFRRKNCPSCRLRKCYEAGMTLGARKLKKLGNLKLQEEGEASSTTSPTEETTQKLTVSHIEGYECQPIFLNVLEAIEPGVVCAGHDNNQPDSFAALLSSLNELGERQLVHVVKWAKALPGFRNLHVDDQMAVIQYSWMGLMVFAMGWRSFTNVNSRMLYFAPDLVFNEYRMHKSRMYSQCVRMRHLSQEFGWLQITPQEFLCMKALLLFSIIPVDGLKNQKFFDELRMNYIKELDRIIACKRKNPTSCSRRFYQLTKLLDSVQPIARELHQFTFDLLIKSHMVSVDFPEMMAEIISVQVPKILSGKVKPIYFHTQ
Chain of Thyrotropin receptor (Homo sapiens) (P16473 whole entry, looked up): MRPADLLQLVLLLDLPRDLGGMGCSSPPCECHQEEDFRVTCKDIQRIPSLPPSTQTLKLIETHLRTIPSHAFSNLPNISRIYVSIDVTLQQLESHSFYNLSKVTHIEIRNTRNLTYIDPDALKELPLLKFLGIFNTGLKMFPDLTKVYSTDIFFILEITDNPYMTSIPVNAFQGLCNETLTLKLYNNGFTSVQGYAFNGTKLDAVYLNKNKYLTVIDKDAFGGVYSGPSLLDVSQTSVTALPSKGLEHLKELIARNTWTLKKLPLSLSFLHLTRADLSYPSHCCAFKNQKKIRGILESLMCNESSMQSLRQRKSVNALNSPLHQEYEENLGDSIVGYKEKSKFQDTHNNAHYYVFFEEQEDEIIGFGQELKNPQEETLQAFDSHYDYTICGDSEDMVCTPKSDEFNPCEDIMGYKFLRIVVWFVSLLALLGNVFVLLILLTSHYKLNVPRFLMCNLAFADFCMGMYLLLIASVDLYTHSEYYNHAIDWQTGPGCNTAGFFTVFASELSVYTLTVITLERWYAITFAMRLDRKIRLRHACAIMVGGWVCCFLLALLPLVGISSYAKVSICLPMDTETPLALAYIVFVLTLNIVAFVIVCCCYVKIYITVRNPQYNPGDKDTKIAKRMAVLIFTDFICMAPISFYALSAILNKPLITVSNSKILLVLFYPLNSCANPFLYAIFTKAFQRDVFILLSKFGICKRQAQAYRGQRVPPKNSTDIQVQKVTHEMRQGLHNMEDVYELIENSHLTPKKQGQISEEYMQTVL

Consider `O=C(NCNC(=O)NC1C(=O)NC(=O)N1CO)NC1C(=O)NC(=O)N1CO` (centres undefined), for which the Potency result in [1], in [2], in assay [3], in assay [5], in [6] and in assay [7] was “inactive” in each case. Moreover, the Potency entry in assay [8], in assay [9], in assay [10], in [11], in assay [12] and in assay [13] was “inactive” each time. The Potency entry in [14], in assay [15] and in assay [17] was “inactive” each time. Further, the call in assay [4] and in assay [16] was inactive.

Consider `COc1cc(CC#N)cc(OC)c1OC`, for which the Potency result in assay [1], in assay [2], in assay [3], in assay [18], in assay [5] and in [6] was “inactive” each time. In addition, the Potency entry in assay [7], in [8], in assay [9], in assay [10], in [12] and in assay [13] was “inactive” in each case. In addition, the Potency entry in [14], in assay [15], in assay [19] and in [17] was “inactive” in each case. For the same compound, in [16], the compound was classed as inactive.

With `C=C(Cl)Cl`, the Potency entry in assay [1], in assay [2], in assay [3], in [18], in [5] and in [6] was “inactive” throughout. In addition, the Potency result in assay [7], in assay [8], in assay [10], in assay [12], in [13] and in [14] was “inactive” throughout. For the same compound, the Potency result in [15], in assay [19] and in [17] was “inactive” each time. For the same compound, in [16], the outcome was inactive.

As for `FC(F)OC(F)(F)C(F)Cl` (centres undefined), the Potency entry in assay [1], in assay [2], in assay [3], in assay [5], in [6] and in assay [7] was “inactive” each time. For the same compound, the Potency entry in [8], in assay [10], in assay [20], in assay [11], in assay [12] and in assay [13] was “inactive” throughout. Further, the Potency result in assay [14], in assay [15] and in assay [17] was “inactive” throughout. Moreover, the outcome in [4] and in [16] was inactive.

`CC(O)CN1CCN(CC(=O)[O-])CCN(CC(=O)[O-])CCN(CC(=O)[O-])CC1.[Gd+3]` (centres undefined): the Potency entry in [1], in assay [2], in [18], in assay [5], in assay [6] and in [7] was “inactive” throughout. Further, the Potency result in assay [8], in assay [9], in [10], in assay [11], in [12] and in assay [13] was “inactive” each time. Further, the Potency result in assay [15], in assay [19] and in assay [17] was “inactive” throughout. In addition, the compound was called inactive in assay [4] and in assay [16].

Turning to `CCC1(CCC(C)C)C(=O)NC(=O)NC1=O`, the Potency entry in assay [1], in assay [2], in [3], in assay [5], in [7] and in [8] was “inactive” each time. Besides, the Potency result in [10], in assay [20], in assay [11], in assay [12], in assay [13] and in assay [14] was “inactive” each time. Moreover, the Potency entry in [15] was “inactive”. The result in assay [4] was inactive.

Turning to `CN1CC[C@]23c4c5ccc(O)c4O[C@H]2[C@@H](O)CC[C@H]3[C@H]1C5`, the Potency entry in assay [1], in [2], in assay [18], in assay [5], in [6] and in [7] was “inactive” in each case. Also, the Potency result in [8], in assay [10], in [12], in assay [13], in assay [15] and in assay [19] was “inactive” in each case. Besides, the compound was called inactive in assay [4].

For `N#CC(C#N)=Cc1ccc(O)c(O)c1`, the Potency result in assay [1], in assay [2], in assay [3], in assay [18], in assay [5] and in [6] was “inactive” in each case. Moreover, the Potency result in assay [7], in [8], in assay [9], in [12], in assay [13] and in [14] was “inactive” in each case. In addition, the Potency result in [15], in assay [19] and in [17] was “inactive” each time. For the same compound, the outcome in [4] and in assay [16] was inactive. Further, the Potency in [10] is 7.5 µM (active).

These data come from PubChem BioAssay (Tox21).
